27 molecules from PubChem BioAssay (EPA / NIEHS) can be followed below.

Broadly, the AC50 is the midpoint of the concentration-response curve, whichever way the signal moves.

Where a structure was tested more than once in an assay, its records may differ in their call. Activity calls are given as the source filed them. How the source made its calls: active means hit-call score of the fitted dose curve at least 0.9, where 1 is the maximum; inactive means score below 0.9.

Read-out in this assay: Interleukin-8 (IL8), CXCL8 (gene 3576)
Nature of the assay: BSK_CASM3C_IL8: BioMAP Diversity Plus: CASM3C Assay for Interleukin-8 (IL8) Biomarker Activity (AID 2283042).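 Further: IL-8 protein level quantified by ELISA.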 Conditions: primary human coronary artery smooth muscle cells; actives raise or lower the signal.
Turning to `CC(C)(C)OOC(=O)c1ccccc1`, the outcome was inactive.

In the case of `ClC1=C(Cl)C2(Cl)C3C(Cl)C=CC3C1(Cl)C2(Cl)Cl` (stereo not drawn), the half-maximal activity concentration (AC50) was 34.6 µM (active).

On to `CCC12COCN1COC2`, for which the result was inactive.

In the case of `CCNS(=O)(=O)C(F)(F)C(F)(F)C(F)(F)C(F)(F)C(F)(F)C(F)(F)C(F)(F)C(F)(F)F`, the AC50 is 17 µM (active) and the outcome was inactive.

`CN(C)c1ccccc1`: the outcome was inactive.

Regarding `ClCCOCCCl`, the result was inactive.

On to `CCOc1cccc(C2(N3CCN(c4ccccc4)CC3)CCC(C)CC2)c1` (stereo not drawn), for which the result was inactive.

Turning to `CC(C)(C)C(O)(CCc1ccc(Cl)cc1)Cn1cncn1` (stereo not drawn), the outcome was inactive.

For the molecule `OCCCl`, the result was inactive.

Regarding `CC(C)N(Cc1ccccc1)C(=O)C(C)(C)C`, the outcome was inactive.

Regarding `C[N+](C)(C)CC1CO1` (stereo not drawn), the outcome was inactive.

Take `O=[N+]([O-])c1ccc(Oc2ccc(Cl)cc2Cl)cc1`: the outcome was inactive.

As to `C1=Cc2cccc3cccc1c23`, the outcome was inactive.

Turning to `Nc1ccc(Cc2ccc(N)cc2)cc1`, the outcome was inactive.

For `c1ccc(C2CO2)cc1` (stereo not drawn), the outcome was inactive.

Take `Cc1ccc([N+](=O)[O-])cc1`: the result was inactive.

As for `CNC(=O)Oc1cccc2c1OC(C)(C)C2`, the outcome was inactive.

On to `Cc1cccc(N)c1N`, for which the outcome was inactive.

Take `CN(C)C(=O)Nc1ccc(Cl)cc1`: the outcome was inactive.

For `[O-][Cl+]O`, the result was inactive.

For the molecule `O=C(N[C@H](c1ccccc1)[C@@H]1CN2CCC1CC2)c1c(Cl)ccc(C(F)(F)F)c1Cl`, the outcome was inactive.

As for `Clc1ccccc1Cl`, the result was inactive.

As for `OCCCBr`, the result was inactive.

With `CN(C)c1ccc(C(=O)c2ccc(N(C)C)cc2)cc1`, the result was inactive.

`CCCCC(CC)COC(=O)c1ccc(C(=O)OCC(CC)CCCC)c(C(=O)OCC(CC)CCCC)c1` (stereo not drawn): the result was inactive.

Consider `COC(=O)Nc1nc2ccccc2[nH]1`, for which the outcome was inactive.

Turning to `Cc1cc(N=Nc2ccccc2C)ccc1N`, the result was inactive.
